Here are results for 39 molecules from PubChem BioAssay.

Structures are written as SMILES. Several values for one entry are separate records, joined by “and”; a condition that tells them apart may be missing. Identical values can stand only once. Values without a mark were called inactive. Activity calls are given as the source filed them. No rule for the calls is given here.

This assay in a line: inducers of IRF3 signaling, differentiated THP-1 – cell-based, PMA-stimulated THP-1, luminescence (AID 1053176). As to conditions: PMA-differentiated THP-1, IRF3 reporter luminescence; stronger effect = higher value.
As to `Cn1cc(C2=C(c3cccnc3)C(=O)NC2=O)c2ccccc21`, the fraction signal was -0.005.
Consider `COc1cc[nH]c1C=C1C(=O)Nc2ccccc21`, for which the fraction signal is -0.02.
The value for `O=C1NC(=NCCc2cccs2)SC1=Cc1ccc2ncccc2c1` was -0.003; that for `COc1cc(F)c(F)cc1C(=O)c1cnc(NC2CCN(S(C)(=O)=O)CC2)nc1N` was -0.003.
For the molecule `COc1ccccc1CN=C1NC(=O)C(=Cc2ccc3ncccc3c2)S1`, the fraction signal is -0.0025.
The result for `COc1cccc(C2=C(c3cn(C)c4cccc(OC)c34)C(=O)NC2=O)c1` reads 0.0015; that for `Cn1cc(C2=C(Nc3ccccc3)C(=O)NC2=O)c2ccccc21`, -0.007.
The value for `Cn1cc(C2=C(c3ccccc3)C(=O)NC2=O)c2ccccc21` was -0.001; that for `COc1ccc(CCN=C2NC(=O)C(=Cc3ccc4ncccc4c3)S2)cc1` was 0.001; that for `CC(=C1SC(=NCc2cccs2)NC1=O)c1ccc2ncccc2c1` was -0.009.
The value for `COc1ccccc1CCN=C1NC(=O)C(=Cc2ccc3ncccc3c2)S1` was 0.39 (active).
Take `COc1cc[nH]c1C=C1C(=O)Nc2ccc(F)c(C#CC3(O)CCOCC3)c21`: the fraction signal was -0.0095.
Take `Cn1cc(C2=C(c3c4n(c5ccccc35)CCCC4)C(=O)NC2=O)c2ccccc21`: the fraction signal was 0.0055.
The result for `O=[N+]([O-])c1ccc2c(c1)C(c1ccccc1Cl)=Nc1c(n[nH]c1-c1cccnc1)N2` reads 0.01; that for `CS(=O)(=O)CCn1c(=O)c(Oc2ccc(F)cc2F)cc2cnc(NC3CCOCC3)nc21`, 0.0015.
`N#Cc1c(C(=O)c2ccccc2)cnn1-c1ccccc1`: the fraction signal is -0.007.
The result for `O=C1NC(=Nc2ccccc2)SC1=Cc1ccc2ncccc2c1` reads -0.003.
The result for `Fc1ccc(-c2c(-c3ccncc3)[nH]c3cccnc23)cc1` reads -0.0095; that for `CC(C)Nc1ncc2cc(Oc3ccc(F)cc3F)c(=O)n(C)c2n1`, -0.0005; that for `CC(O)CNc1cc(-c2[nH]c3cccnc3c2-c2ccc(F)cc2)ccn1` (centres undefined), 0.0055.
The value for `CCOc1ccccc1CCN=C1NC(=O)C(=Cc2ccc3ncccc3c2)S1` was 0.031.
Turning to `CCCCCNC(=O)C1CCCN2C(=O)CCC(NC(=O)C(Cc3ccc(OP(=O)(O)O)cc3)NC(C)=O)C(=O)N12` (centres undefined), the fraction signal was -0.007.
The result for `Cn1cc(C2=C(c3cn(CCCN=C(N)N)c4ccccc34)C(=O)NC2=O)c2ccccc21` reads -0.005.
For the molecule `Nc1c(C(=O)c2ccccc2)cnn1-c1ccc(F)cc1`, the fraction signal is -0.0025.
The value for `CC(c1ccccc1)C(C(=O)Nc1ccc(I)cc1F)N1C(=O)NC(c2ccc(OCC(O)CO)cc2)C1=O` (centres undefined) was 0.0035; that for `O=C1NC(=NCCc2ccc(Br)cc2)SC1=Cc1ccc2ncccc2c1` was 0.006.
The result for `N#CCn1c(=O)c(Oc2ccc(F)cc2F)cc2cnc(NC3CCOCC3)nc21` reads -0.007; that for `COc1ccc(F)cc1C(=O)c1cnc(NC2CCN(S(C)(=O)=O)CC2)nc1N`, -0.009; that for `Cc1ccccc1-n1ncc(C(=O)c2ccccc2)c1N`, -0.0005.
The result for `Nc1c(C(=O)c2ccc(C#CCN3CCOCC3)cc2)cnn1-c1ccc(F)cc1` reads 0.01; that for `Cn1cc(C2=C(c3ccc(N)cc3)C(=O)NC2=O)c2ccccc21`, -0.005; that for `Nc1c(C(=O)c2cccc(C(O)(CO)CO)c2)cnn1-c1ccc(F)cc1`, 0.0095.
Regarding `Cn1cc(C2=C(c3cn(C)c4cc(C(N)=O)ccc34)C(=O)NC2=O)c2ccccc21`, the fraction signal was -0.0005.
The value for `Cn1cc(C2=C(c3cccc(Br)c3)C(=O)NC2=O)c2ccccc21` was 0.0055.
For the molecule `O=C1NC(=NC(CO)c2ccccc2)SC1=Cc1ccc2ncccc2c1` (centres undefined), the fraction signal was -0.005 and 0.0055.
For the molecule `O=C1NC(=NCc2ccccc2)SC1=Cc1ccc2ncccc2c1`, the fraction signal is -0.003.
The value for `Nc1c(C(=O)c2cccc(OCCN3CCOCC3)c2)cnn1-c1ccc(F)cc1` was -0.009; that for `COc1ccc2c(C3=C(c4cn(C)c5ccccc45)C(=O)NC3=O)cn(C)c2c1` was -0.007.
The value for `Cn1cc(C2=C(n3ccc4ccccc43)C(=O)NC2=O)c2ccccc21` was -0.0025.
